Source: PubChem (several laboratories)
Only some compounds are listed: those with a hit (about 1.7% of all), similar ones and a draw of the others.
PABP1 MLLE inh = inhibitors of microRNA-mediated deadenylation, human PABP1 MLLE binding | GST-MLLE / FITC-PAM2 fluorescence polarization | inhibition, % at 20 µM | 0.36% of 360,000 active | P11940; in the data active = inhibition above about 35%, passing the limit was not always enough
eIF4H FP inh = inhibitors of RNA binding by human eIF4H. Q15056. eIF4H fluorescence polarization binding assay. inhibition, % at 35 µM. 0.94% of 290,000 active. AID 2012;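 also: calls also rest on retests at 20 µM and on dose response follow-up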
PABP polyA inh = blocks human PABP binding to poly(A) RNA. P11940. calls only at 35 µM. fluorescence polarization. 1% of 290,000 active;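 also: calls also rest on retests at 20 µM and on dose response follow-up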
EBV gp42 block = EBV gp42 inhibition | Fluorescence polarization binding assay, mP read-out | inhibition, % (tested at 21.74 µM) | 0.42% of 220,000 active | AID 1085; in the data active = inhibition above about 50%
Target sequence (Q1HVG2 whole entry, looked up): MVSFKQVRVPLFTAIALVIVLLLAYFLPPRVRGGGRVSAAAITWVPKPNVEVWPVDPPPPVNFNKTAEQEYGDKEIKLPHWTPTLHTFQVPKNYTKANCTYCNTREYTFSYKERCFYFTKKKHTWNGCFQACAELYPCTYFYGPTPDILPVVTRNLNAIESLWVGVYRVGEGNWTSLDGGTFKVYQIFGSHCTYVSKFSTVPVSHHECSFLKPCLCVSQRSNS
eIF4E-4G inh = inhibitors of eIF4E and eIF4G interaction in translation initiation | P63073+Q04637 | TR-FRET eIF4E-eIF4GI(517-606) binding, 2 h | inhibition, % at 21.7 µM | 0.37% of 220,000 active | AID 782;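 active = inhibition above about 30%, limit read from the data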
Of the large screens only hits and unclear results are named; the others gave an inactive call; [ ] = another dose, or the depositor's remark. Unless noted, no rule for the calls is given here.

C/C(=N\N1CCN(C2c3ccccc3-c3ccccc32)CC1)c1ccncc1	EBV gp42 block 117
O=C(COC(=O)c1c2c(nc3ccccc13)/C(=C\c1ccco1)CC2)NC1CCCC1	none (no result: eIF4H FP inh, PABP polyA inh, EBV gp42 block, eIF4E-4G inh)
O=C(C[C@@H]1C[C@@H]2c3cc(NS(=O)(=O)c4ccc(F)cc4)ccc3O[C@@H]2[C@@H](CO)O1)NC1CCCCC1	none (no result: eIF4H FP inh, PABP polyA inh, EBV gp42 block, eIF4E-4G inh)
O=C(c1ccccc1)c1ccc2c(c1)OCCCO2	EBV gp42 block 68
CN(CC(=O)Nc1cccc(F)c1)C(=O)CNS(=O)(=O)c1ccc(N(C)C)c([N+](=O)[O-])c1	PABP1 MLLE inh 46 (no result: eIF4H FP inh, PABP polyA inh, EBV gp42 block, eIF4E-4G inh)
S=c1[nH]nc(COc2ccccc2)n1/N=C/C=C/c1ccco1	eIF4H FP inh 81, PABP polyA inh active
O=C(c1cc(C2CC2)nn1-c1ccccc1)N1CCN(S(=O)(=O)c2ccccc2)CC1	none (no result: eIF4H FP inh, PABP polyA inh, EBV gp42 block, eIF4E-4G inh)
CCOC(=O)N1CCC2(CC1)C(C#N)=C(N)Oc1c2c(C)nn1-c1cccc(Cl)c1	eIF4H FP inh 71, PABP polyA inh active, EBV gp42 block 52
Cc1cc(C)n2nc(SCC(=O)NC3CCCCC3C)nc2n1 (configuration not stated)	none (no result: eIF4H FP inh, PABP polyA inh, EBV gp42 block, eIF4E-4G inh)
N#C/C(=C/c1ccc(N2CCCCCC2)o1)c1ccc(Cl)cc1	none
C[c-]1[c-](C)[c-](C)[c-](C)[c-]1C.[Fe].c1cc2nccc(N3CCCC3)[c-]2c1 (configuration not stated)	PABP1 MLLE inh 63.6, eIF4H FP inh 103.9, PABP polyA inh active
CC1=NN(c2ccc(C)c(C)c2)C(=O)/C1=C\C=C\c1ccc([N+](=O)[O-])o1	eIF4H FP inh 92.1
COC(=O)c1sc(=S)sc1C(=O)OC	PABP1 MLLE inh 52
O=C(NCc1cccs1)C1CCC(=O)N(Cc2cccc(C(F)(F)F)c2)C1 (configuration not stated)	none (no result: EBV gp42 block, eIF4E-4G inh)
Cn1c(=O)c(N=O)c(N)n(Cc2ccccc2)c1=S	none (no result: eIF4H FP inh, PABP polyA inh, EBV gp42 block, eIF4E-4G inh)
O=c1cc(Cc2ccccc2)[nH]c(=S)[nH]1	none
Oc1ccccc1N=Cc1c(O)ccc2ccccc12	PABP polyA inh active
Oc1oc(-c2ccccc2)nc1C=Nc1cccc2ccccc12	eIF4H FP inh inconclusive, EBV gp42 block 75
CCOC(=O)N1CCC(Nc2nc3ccccc3nc2NS(=O)(=O)c2ccc(Cl)cc2)CC1	EBV gp42 block 54
c1coc(-c2nn3c(-c4ccco4)nnc3s2)c1	eIF4H FP inh 95, PABP polyA inh active
NC(=O)CC[C@H](NC(=O)c1ccc(Cl)cc1)C(=O)NNC(=O)COc1cccc(Br)c1	none (no result: eIF4H FP inh, PABP polyA inh, EBV gp42 block, eIF4E-4G inh)
CCN(CC(=O)Nc1c(F)cccc1F)C(=O)Cc1ccc2c(c1)CCC2	PABP1 MLLE inh 41 (no result: eIF4H FP inh, PABP polyA inh, EBV gp42 block, eIF4E-4G inh)
CCOC(=O)c1ccccc1NC(=O)Cn1cnc2c(nnn2-c2ccc(C)cc2)c1=O	eIF4E-4G inh 50.3
O=C(Nc1ccnn1C1CCN(Cc2ccc(O)c(Cl)c2)CC1)C1CCCC1	none (no result: EBV gp42 block, eIF4E-4G inh)
C=CCc1cccc(C=Nc2cc(Br)ccc2O)c1O	eIF4H FP inh 78.0, EBV gp42 block 101.5
CCc1cc2c(=O)nc3n(c2s1)Cc1ccccc1/C3=C(/O)c1ccccc1Cl	none
O=C(NCCc1cccs1)C1CC(c2ccccc2F)=NO1 (configuration not stated)	none
O=C1CCC(=O)c2ccc3c4c(ccc1c24)CC3	none (no result: eIF4H FP inh, PABP polyA inh, EBV gp42 block, eIF4E-4G inh)
CN(CC(=O)Nc1c(Cl)cccc1Cl)C(=O)c1ccc(-n2cncn2)c([N+](=O)[O-])c1	none (no result: eIF4H FP inh, PABP polyA inh, EBV gp42 block, eIF4E-4G inh)
CC(Oc1ccc2c(-c3ccccc3)cc(=O)oc2c1)C(=O)NC(Cc1c[nH]c2ccc(O)cc12)C(=O)O (configuration not stated)	eIF4H FP inh 86, PABP polyA inh active (no result: EBV gp42 block, eIF4E-4G inh)
Cc1cc(C)c2c(=O)c(C#N)coc2c1	PABP1 MLLE inh 39
O=c1cc(-c2ccccc2)[nH]c2ccccc12	eIF4E-4G inh 49[fluorescence artefact?]
O=C(Cc1c[nH]c2ccccc12)Nc1ccccc1N1CCOCC1	none
CC(=C\c1ccccc1)/C=C1/SC(=S)N(C(C(=O)O)C(C)C)C1=O (configuration not stated)	none
Cc1ccc(CN2CCNC(=O)C2CC(=O)NCc2cc(C)n(C)n2)cc1 (configuration not stated)	none (no result: EBV gp42 block, eIF4E-4G inh)
CCOCCCNc1nc2c(C)cccn2c(=O)c1/C=C1\SC(=S)N(CC(C)C)C1=O	eIF4H FP inh inconclusive, PABP polyA inh inconclusive, EBV gp42 block 104.0
CCCn1c(SC(C)C(=O)NC2CC2)nnc1-c1ccncc1 (configuration not stated)	none (no result: eIF4H FP inh, PABP polyA inh, EBV gp42 block, eIF4E-4G inh)
CC(C)OC(=O)c1sc2nc(-c3ccccc3)ccc2c1N	none
C=CCn1c(=O)/c(=C/c2ccc(C)o2)s/c1=C(/C#N)C(=O)c1ccccc1	eIF4H FP inh inconclusive, PABP polyA inh active
Cc1ccc(NC(=O)C2(C)CCN2C2Cc3ccccc3C2)cc1 (configuration not stated)	none (no result: eIF4H FP inh, PABP polyA inh, EBV gp42 block, eIF4E-4G inh)
Nc1[nH]c(=O)[nH]c(=O)c1N=Cc1ccccc1	PABP1 MLLE inh 68 (no result: eIF4H FP inh, PABP polyA inh, EBV gp42 block, eIF4E-4G inh)
CCCCC[C@H](O)/C=C/[C@@H]1[C@@H](C/C=C\CCCC(=O)OC)[C@@H](O)C[C@H]1O	eIF4E-4G inh 88
NC(=O)c1sc2nc(-c3ccco3)ccc2c1N	eIF4H FP inh 91.9, PABP polyA inh active
Nc1c(C(=O)Nc2ccccc2F)sc2nc(-c3ccco3)ccc12	eIF4H FP inh 90.0, PABP polyA inh active
Clc1cc(Cl)c(OCCCCn2cncn2)c(Cl)c1	none (no result: EBV gp42 block, eIF4E-4G inh)
O=C(Nc1ccc(Br)cc1)c1ccccc1Br	none (no result: EBV gp42 block, eIF4E-4G inh)
C=CCn1c(SCC(=O)NCCCC)nc2scc(-c3ccco3)c2c1=O	none
CCn1nnnc1SCC(=O)Nc1cccc(NC(C)=O)c1	eIF4E-4G inh 37[fluorescence artefact?]
COC(=O)Cn1c2ccc(OC)cc2c2nc3ccccc3nc21	eIF4H FP inh inconclusive, PABP polyA inh inconclusive
COc1ccc2c(c1)c1nc3ccccc3nc1n2Cc1ccc(OC)c(OC)c1	eIF4H FP inh inconclusive, EBV gp42 block 59.2
Cc1csc(=O)n1CCC(=O)OCC(=O)NCc1ccc(Cl)cc1Cl	none (no result: eIF4H FP inh, PABP polyA inh, EBV gp42 block, eIF4E-4G inh)
COc1ccc(OC)c(S(=O)(=O)N2CCN(C(=O)c3cc(C4CC4)nn3-c3ccccc3)CC2)c1	PABP1 MLLE inh 68 (no result: eIF4H FP inh, PABP polyA inh, EBV gp42 block, eIF4E-4G inh)
COc1ccc(-c2c(C#N)c(N)nc3sc(C(=O)c4ccccc4)c(N)c23)cc1	EBV gp42 block 81
CCCCC(=O)N(C)c1c(C)nc2ccc(C(=O)N3CCNC(=O)C3)cn12	none (no result: eIF4H FP inh, PABP polyA inh, EBV gp42 block, eIF4E-4G inh)
CC(=O)c1c(N2CCOCC2)nc2ccc(Br)cc2c1-c1ccccc1	none
COc1ccc(S(=O)(=O)N2CCC(C(=O)NCc3cccc(OC)c3)CC2)cc1	eIF4E-4G inh 47
O=C(O)c1cccc(NC(=S)NC(=O)c2cccc(OCc3ccccc3)c2)c1	PABP1 MLLE inh 40 (no result: EBV gp42 block, eIF4E-4G inh)
Cc1ccc(C2=N/C(=C\c3c(C)nn(-c4ccccc4)c3N3CCCC3)C(=O)O2)cc1	EBV gp42 block 93
CCOC(=O)CNC(c1ccccc1)c1cc(Br)ccc1NC(=O)OCC (configuration not stated)	eIF4H FP inh 103.7, PABP polyA inh active
CC1CCCC(C)N1C(=O)COC(=O)Cc1c[nH]c2ccccc12 (configuration not stated)	none (no result: eIF4H FP inh, PABP polyA inh, EBV gp42 block, eIF4E-4G inh)
NC(=O)c1sc2nc(-c3cccnc3)ccc2c1N	none
Nc1cccn2c(-c3ccc(Cl)cc3)cnc12	eIF4H FP inh inconclusive
O=C(NC(=S)Nc1ccc2c(c1)OCCO2)c1ccccc1	PABP1 MLLE inh 38
